# Measured values taken from PubChem BioAssay (Tox21).
# Inconclusive results are not listed. Unmarked numbers belong to inactive results. The source made the active and inactive calls. Calls come from the whole dose curve; as a rule, active = well fitted cell-killing curve with a large enough effect in the repeat runs; inconclusive = weak or mixed curves, or effect the other way; inactive = flat fitted curve, though single readings scatter.
# Assay: cAMP Responsive Elements (CRE) small molecule agonists, cell-based qHTS assay: qHTS cell viability counter screen (AID 2060914); note: nearly all actives have a fitted effect of over 50% in size
# Settings: CRE-bla HEK293T viability, CellTiter-Glo luminescence, 5 h; series mostly up to 92.4 µM; activity change, negative = cytotoxicity: at the top concentration
# Outline: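 Cytotoxicity counter screen multiplexed with the CRE-bla reporter assay in HEK 293T cells: 3 h compound exposure at 37 °C, followed by CellTiter-Glo luminescence measured in the same wells.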
# % is set by controls: 0 for no effect and ±100 for the full control effect.
Structure (SMILES),Potency,"activity change, negative = cytotoxicity"
CN1CCOCC1,inactive,
CC1=Nc2ccc3ccccc3c2C1(C)C,,-13.1%
C=C(C)C(N)=O,inactive,
CCCCCCCCCCCCCCCCC(C(=O)O)C(O)(CC(=O)O)C(=O)O (stereo not given),,-14.6% [at 42.5 µM]
Nc1ccn([C@H]2CC[C@@H](CO)O2)c(=O)n1,inactive,
CCCCCCC(O)CCOC(C)=O (stereo not given),,1.41% [at 240 µM]
CCC1C(=O)OCC1Cc1cncn1C (stereo not given),,14.6% [at 42.5 µM]
CN(C[C@@H](CC[N+]12CCC(C3CCCCC3)(CC1)CC2)c1ccc(Cl)c(Cl)c1)C(=O)c1cc(C(F)(F)F)cc(C(F)(F)F)c1,,-0.0559%
CCn1c(=O)c2c(nc(/C=C/c3ccc(OC)c(OC)c3)n2C)n(CC)c1=O,,-0.803% [at 42.5 µM]
Brc1ccc(-c2ccccc2)cc1,,1.92%
NC(N)=O,inactive,
O=C1c2ccccc2C(=O)c2cc(Cl)ccc21,,2.19% [at 8.39 µM]
CCCCC/C=C/CC(=O)OC,,8.47%
Cc1cc(C)c(C(=O)O)c(C)c1,,19.6%
CCCCC(CC)C(=O)O (stereo not given),inactive,
CN1C(=O)N(c2ccccc2Br)Cc2cnc(Nc3ccc4c(c3)OCC(CO)O4)nc21 (stereo not given),,-23.1%
CCCCCCCCCCCCS(=O)(=O)Cl,,8.81% [at 18.9 µM]
CCNc1nc(NC(C)CC)nc(OC)n1 (stereo not given),,-0.333%
COc1cc(CNC(=O)CCCC/C=C/C(C)C)ccc1O,,-3.16%
O=NN(CCCl)C(=O)NC1CCCCC1,,-10.2% [at 42.5 µM]

Structure (SMILES),Potency,"activity change, negative = cytotoxicity"
O=C(c1ccc(Cl)cc1)c1ccc(Cl)cc1,,6.67%
CC(=O)OC/C=C(\C)CC/C=C(\C)CCC=C(C)C,inactive,
N=c1nc(N2CCCCC2)cc(N)n1O,,-0.597% [at 42.5 µM]
COC(=O)NCCC[Si](OC)(OC)OC,,2.89%
NCCOCCOCCN,,-8.26%
CCc1ccccc1,,1.9%
CCC(C)OC(C)CC (stereo not given),,-0.477%
SC1CCCC1,,0.778%
CC(C)CCCCCOC(=O)CCS,,0.14%
CCCC(=O)O[C@]1(C(=O)CO)CC[C@H]2[C@@H]3CCC4=CC(=O)CC[C@]4(C)[C@H]3[C@@H](O)C[C@@]21C,,3.94% [at 42.5 µM]
CCOC(=O)[C@H](CCc1ccccc1)N[C@@H](C)C(=O)N1[C@H](C(=O)O)C[C@@H]2CCC[C@@H]21,,-2% [at 42.5 µM]
OC1CCCC1,inactive,
CCOc1ccc2nc(S(N)(=O)=O)sc2c1,,0.0922% [at 42.5 µM]
Cc1cc(S(=O)(=O)O)c(N)cc1Cl,,2.99%
CC(C)(C#N)c1cc(Cn2cncn2)cc(C(C)(C)C#N)c1,inactive,
COc1cc(C)cc(O)c1,,-0.615%
CN(C)CCCOC1(Cc2ccccc2)CCCCCC1,,3.11% [at 42.5 µM]
C[C@@H](O)[C@H]1C(=O)N2C(C(=O)O)=C([C@H]3CCCO3)S[C@H]12,,-3.88% [at 42.5 µM]
CC(C)(O)c1ccccc1CC[C@@H](SCC1(CC(=O)O)CC1)c1cccc(/C=C/c2ccc3ccc(Cl)cc3n2)c1,,14.2% [at 42.5 µM]
CCCCN(CCCC)C(=O)N(CCCC)CCCC,,-0.376%
